{
  "source": "PubChem BioAssay (NCATS)",
  "note": "Results filed as inconclusive are left out. A number with no mark means an inactive call. Calls of active or inactive are those of the source. Calls follow the shape of the full dose curve. Numbered stars: 1 amine (or outer) side, 2 acyl side, 3 side chain; on linkers, the order of the positions; unused ones are H or OH. Bridge positions count the residues as written; N and C are the ends. Square brackets hold non-standard residues; d marks the D form. Peptide text beside a SMILES is read from it. * marks the point of attachment. ξ: configuration not given here. pTerphenylCO(4''-OnC5H11) = CCCCCOc1ccc(-c2ccc(-c3ccc(C(=O)*)cc3)cc2)cc1; ξOrn(4,5-diOH) = O=C(C(CC(O)C(O)N[*:3])N[*:1])[*:2]; ξhTyr(βξ-OH,γξ-OH) = NC(C(=O)O)C(O)C(O)c1ccc(O)cc1; ξPro(3ξ-OH,4ξ-Me) = CC1CNC(C(=O)O)C1O; Hyp = O=C(O)[CH]1C[CH](O)CN1",
  "data": [
    {"experiment": "Primary qHTS for inhibitors of SARS-S pseudo-typed particle cell entry (AID 1479145); also: nearly all actives have a fitted effect of over 45% in size; also: potency is read from the fitted curve at half-maximal effect; as to activity change, negative = inhibition: % is scaled to controls: 0 for no effect and ±100 for the full control effect", "conditions": "SARS-S pseudotyped particle cell entry, luciferase reporter; series mostly up to 57.1 µM; activity change, negative = inhibition: at the top concentration", "values": [
      {"smiles": "C[C@H]1O[C@@H](O[C@H]2[C@@H](O)C[C@H](O[C@H]3[C@@H](O)C[C@H](O[C@H]4CC[C@@]5(C)[C@H](CC[C@@H]6[C@@H]5C[C@@H](O)[C@]5(C)[C@@H](C7=CC(=O)OC7)CC[C@]65O)C4)O[C@@H]3C)O[C@@H]2C)C[C@H](O)[C@@H]1O", "activity change, negative = inhibition": "-97.5%"},
      {"smiles": "CO[C@H](C(=O)[C@@H](O)[C@@H](C)O)C1Cc2cc3cc(O[C@H]4C[C@@H](O[C@H]5C[C@@H](O)[C@H](O)[C@@H](C)O5)[C@@H](O)[C@@H](C)O4)c(C)c(O)c3c(O)c2C(=O)[C@H]1O[C@H]1C[C@@H](O[C@H]2C[C@@H](O[C@H]3C[C@](C)(O)[C@H](O)[C@@H](C)O3)[C@H](O)[C@@H](C)O2)[C@H](O)[C@@H](C)O1", "note": "(some centres undefined)", "Potency": "3.55 µM (active)"},
      {"smiles": "CO[C@H]1C[C@@H]2CC[C@@H](C)[C@@](O)(O2)C(=O)C(=O)N2CCCC[C@H]2C(=O)O[C@H]([C@@H](C)C[C@@H]2CC[C@@H](O)[C@H](OC)C2)CC(=O)[C@H](C)/C=C(\\C)[C@@H](O)[C@@H](OC)C(=O)[C@H](C)C[C@H](C)/C=C/C=C/C=C/1C", "outcome": "inactive"},
      {"smiles": "COc1cc([C@@H]2c3cc4c(cc3C(O[C@@H]3O[C@@H]5CO[C@@H](c6cccs6)OC5[C@H](O)[C@H]3O)C3COC(=O)[C@@H]32)OCO4)cc(OC)c1O", "note": "(some centres undefined)", "Potency": "1 µM (active)"},
      {"smiles": "COc1ccc2c(c1)OC(C)(C)C(c1ccccc1)C2c1ccc(OCCN2CCCC2)cc1", "note": "(centres undefined)", "activity change, negative = inhibition": "-33.1%"},
      {"smiles": "C/C(O)=C(\\C#N)C(=O)Nc1ccc(C(F)(F)F)cc1", "activity change, negative = inhibition": "-21.8%"},
      {"smiles": "CCCCCCCCC=CCCCCCCCC(=O)NCCOC(=O)CC(C(=O)O)S(=O)(=O)O", "note": "(centres undefined)", "outcome": "inactive"},
      {"smiles": "CC1(S(=O)(=O)O)CC(=O)c2ccccc2C1=O", "note": "(centres undefined)", "activity change, negative = inhibition": "-1.48%"},
      {"smiles": "CC(C)C[C@H](NC(=O)CNC(=O)c1cc(Cl)ccc1Cl)B1OC(=O)C(CC(=O)O)(CC(=O)O)O1", "activity change, negative = inhibition": "-98.1%"},
      {"smiles": "Cc1cc(-c2ccc(N=Nc3ccc4c(S(=O)(=O)O)cc(S(=O)(=O)O)c(N)c4c3O)c(C)c2)ccc1N=Nc1ccc2c(S(=O)(=O)O)cc(S(=O)(=O)O)c(N)c2c1O", "outcome": "inactive"},
      {"smiles": "CC(=O)OC1CC(OC2C(O)CC(OC3C(O)CC(OC4CCC5(C)C(CCC6C5CCC5(C)C(C7=CC(=O)OC7)CCC65O)C4)OC3C)OC2C)OC(C)C1O", "note": "(centres undefined)", "activity change, negative = inhibition": "-96.2%"},
      {"smiles": "COc1cc2c(cc1O)CCN[C@]21CS[C@@H]2c3c(OC(C)=O)c(C)c4c(c3[C@H](COC1=O)N1[C@@H]2[C@H]2c3c(cc(C)c(OC)c3O)C[C@@H]([C@@H]1O)N2C)OCO4", "activity change, negative = inhibition": "-93.9% [at 11.4 µM]"},
      {"smiles": "Nc1nc(NC2CC2)c2ncn([C@H]3C=C[C@@H](CO)C3)c2n1", "outcome": "inactive"},
      {"smiles": "CCc1cc2c(cc1CC)CC(NC[C@H](O)c1ccc(O)c3[nH]c(=O)ccc13)C2", "outcome": "inactive"},
      {"smiles": "C(=C\\c1ccncc1)/c1ccccc1", "activity change, negative = inhibition": "0.959% [at 114 µM]"}
    ]},
    {"experiment": "Primary qHTS for Huh7 cytotoxicity: counterscreen for inhibitors of MERS-S pseudotyped particle cell entry (AID 1479147); also: potency is read from the fitted curve at half-maximal effect; as to activity change, negative = cytotoxicity: % is scaled to controls: 0 for no effect and ±100 for the full control effect", "conditions": "cell viability read-out; series mostly up to 57.1 µM; activity change, negative = cytotoxicity: at the top concentration", "values": [
      {"smiles": "COc1cc(CNC(=O)CCCC/C=C/C(C)C)ccc1O", "activity change, negative = cytotoxicity": "1.26%"},
      {"smiles": "CC[C@]12C=CCN3CC[C@@]4(c5cc([C@@]6(C(=O)OC)CC7C[C@@H](C(C)(F)F)CN(Cc8c6[nH]c6ccccc86)C7)c(OC)cc5N(C)[C@H]4[C@@](O)(C(=O)OC)[C@@H]1OC(C)=O)[C@@H]32", "note": "(some centres undefined)", "activity change, negative = cytotoxicity": "-29.2%"},
      {"smiles": "C=CC(=O)N1CCCC(n2nc(-c3ccc(Oc4ccccc4)cc3)c3c(N)ncnc32)C1", "note": "(centres undefined)", "activity change, negative = cytotoxicity": "0.939%"},
      {"smiles": "CCCCCOc1ccc(-c2ccc(-c3ccc(C(=O)NC4CC(O)C(O)NC(=O)C5C(O)C(C)CN5C(=O)C(C(C)O)NC(=O)C(C(O)C(O)c5ccc(O)cc5)NC(=O)C5CC(O)CN5C(=O)C(C(C)O)NC4=O)cc3)cc2)cc1", "note": "(stereo not drawn) ({pTerphenylCO(4''-OnC5H11)}-[ξOrn(4,5-diOH)]T[Hyp][ξhTyr(βξ-OH,γξ-OH)]T[ξPro(3ξ-OH,4ξ-Me)]; lactam 1-C; configuration not given here)", "activity change, negative = cytotoxicity": "-19.6% [at 26.4 µM]"},
      {"smiles": "C[C@@H](c1nc(-c2ccc(C#N)cc2)cs1)[C@](O)(Cn1cncn1)c1cc(F)ccc1F", "activity change, negative = cytotoxicity": "-14.3%"},
      {"smiles": "CCCCC(=O)N(Cc1ccc(-c2ccccc2-c2nn[nH]n2)cc1)[C@H](C(=O)O)C(C)C", "outcome": "inactive"},
      {"smiles": "CO[C@H]1C[C@H](O[C@@H]2[C@H](C)O[C@H](O[C@@H]3/C(C)=C/C[C@@H]4C[C@@H](C[C@]5(C=C[C@H](C)[C@@H](C6CCCCC6)O5)O4)OC(=O)[C@@H]4C=C(C)C(O)[C@H]5OC/C(=C\\C=C\\[C@@H]3C)[C@]54O)C[C@@H]2OC)O[C@@H](C)[C@@H]1O", "note": "(some centres undefined)", "outcome": "inactive"},
      {"smiles": "O=[N+]([O-])c1ccc(Oc2ccc(N=C=S)cc2)cc1", "activity change, negative = cytotoxicity": "-30.5%"},
      {"smiles": "C[C@]12C=CC(=O)C=C1CC[C@@H]1[C@@H]2[C@@H](O)C[C@@]2(C)[C@H]1CC[C@]2(O)C(=O)COP(=O)(O)O", "activity change, negative = cytotoxicity": "-13.3% [at 11.4 µM]"},
      {"smiles": "O=C(O)c1cc(O)c2c(c1)[C@H]([C@H]1c3cc(C(=O)O)cc(O)c3C(=O)c3c(O[C@@H]4O[C@H](CO)[C@@H](O)[C@H](O)[C@H]4O)cccc31)c1cccc(O[C@@H]3O[C@H](CO)[C@@H](O)[C@H](O)[C@H]3O)c1C2=O", "outcome": "inactive [at 26.4 µM]"},
      {"smiles": "OCCN1CCN(CC/C=C2/c3ccccc3Sc3ccc(Cl)cc32)CC1", "Potency": "22.4 µM (active)"},
      {"smiles": "CC[C@H](C)[C@@H]([C@@H](CC(=O)N1CCC[C@H]1[C@H](OC)[C@@H](C)C(=O)NCCc1ccccc1)OC)N(C)C(=O)[C@@H](NC(=O)[C@H](C(C)C)N(C)C)C(C)C", "activity change, negative = cytotoxicity": "-16.8%"},
      {"smiles": "C[C@@]12CCCCC[C@@H](Cc3ccc(O)cc31)[C@H]2N", "activity change, negative = cytotoxicity": "-8.64%"},
      {"smiles": "OCCOc1ccc(/C(=C(/CCCl)c2ccccc2)c2ccccc2)cc1", "outcome": "inactive"},
      {"smiles": "CCCOc1ccc2nc(NC(=O)OC)sc2c1", "activity change, negative = cytotoxicity": "-33.4%"},
      {"smiles": "NCCCC[C@H](NC(=O)[C@@H]1CCCN1C(=O)[C@@H]1CSSC[C@H](NC(=O)CNC(=O)CNC(=O)CN)C(=O)N[C@@H](Cc2ccc(O)cc2)C(=O)N[C@@H](Cc2ccccc2)C(=O)N[C@@H](CCC(N)=O)C(=O)N[C@@H](CC(N)=O)C(=O)N1)C(=O)NCC(N)=O", "note": "(H-GGGCYFQNCPKG-NH2; disulfide 4-9)", "outcome": "inactive"},
      {"smiles": "NCCS[As](SCCN)c1ccc(Nc2nc(N)nc(N)n2)cc1", "activity change, negative = cytotoxicity": "1.9%"},
      {"smiles": "N=C(N)c1ccc(/C=C/c2ccc(C(=N)N)cc2O)cc1", "outcome": "inactive"},
      {"smiles": "Cc1ccc(C(=O)OCc2ccc([C@@H](CN)C(=O)Nc3ccc4cnccc4c3)cc2)c(C)c1", "activity change, negative = cytotoxicity": "-11% [at 26.4 µM]"},
      {"smiles": "O=C(NC1CCN(CCCCC2(C(=O)NCC(F)(F)F)c3ccccc3-c3ccccc32)CC1)c1ccccc1-c1ccc(C(F)(F)F)cc1", "Potency": "31.6 µM (active)"},
      {"smiles": "CN(C)C(=O)c1cc2cnc(Nc3ccc(N4CCNCC4)cn3)nc2n1C1CCCC1", "activity change, negative = cytotoxicity": "-1.06% [at 26.4 µM]"},
      {"smiles": "S=C1SCN(Cc2ccccc2)CN1Cc1ccccc1", "Potency": "35.5 µM (active)"},
      {"smiles": "CC(=O)O[C@H]1C[C@@H]2CC[C@@H]3[C@H](CC[C@@]4(C)[C@H]3C[C@H](N3CC[N+](C)(C)CC3)[C@@H]4OC(C)=O)[C@@]2(C)C[C@@H]1N1CC[N+](C)(C)CC1", "activity change, negative = cytotoxicity": "0.747%"},
      {"smiles": "CNC(C)C(O)c1ccccc1", "note": "(centres undefined)", "activity change, negative = cytotoxicity": "2.25%"}
    ]}
  ]
}
